For 32 molecules, outcome and AC50 results are on record in PubChem BioAssay (EPA / NIEHS).

Structures are written as SMILES. Where “and” joins values, the source holds several entries; their conditions need not be identical. Equal entries are not always repeated. Inconclusive results are not listed. The source holds several records for some structures; these can differ, active in one and inactive in another. Calls of active or inactive are those of the source. How the source made its calls: active means hit-call score of the fitted dose curve at least 0.9, where 1 is the maximum; inconclusive means response in the unintended direction; inactive means score below 0.9.

The target of assay [1] is Cellular tumor antigen p53 (Homo sapiens) (UniProt P04637). The assay can be described thus: TOX21_p53_BLA_p2_ratio: Tox21 HCT-116 p53 Agonism Beta-lactamase Assay, Ratio, Phase 2 (AID 2283592). In outline: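 In this cell-based reporter format, HCT116 cells were dosed with chemicals delivered from DMSO by 217-fold dilution and incubated 16 h at 37C. Emission at 460 and 530 nm after 2 h CCF4-AM loading provided the ratio, fitted upward versus DMSO.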
Chain of Cellular tumor antigen p53 (Homo sapiens) (P04637 whole entry, looked up): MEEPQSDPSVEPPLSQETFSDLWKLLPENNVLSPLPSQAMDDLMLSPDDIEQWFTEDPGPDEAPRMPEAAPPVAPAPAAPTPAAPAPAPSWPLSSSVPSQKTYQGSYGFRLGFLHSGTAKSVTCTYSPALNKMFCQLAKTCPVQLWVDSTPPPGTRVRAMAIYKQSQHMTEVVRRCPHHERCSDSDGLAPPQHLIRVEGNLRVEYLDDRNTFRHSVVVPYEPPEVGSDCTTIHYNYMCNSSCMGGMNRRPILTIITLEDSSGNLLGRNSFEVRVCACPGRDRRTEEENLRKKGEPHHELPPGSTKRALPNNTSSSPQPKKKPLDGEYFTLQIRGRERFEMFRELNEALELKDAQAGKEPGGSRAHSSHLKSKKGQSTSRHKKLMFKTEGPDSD

A short description of assay [2]: TOX21_p53_BLA_p3_viability: Viability Assessment in the Tox21 HCT-116 p53 Agonism Beta-lactamase Assay, Phase 3 (AID 2283593).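 Further: cells exposed to compound for 16 h before reading.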 In outline: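 HCT-116 cells (4000/well) rested 5 h at 37C, then got DMSO compounds by pin tool (217-fold dilution) for 16 h at 37C, 5% CO2. After the bla read, CellTiter-Glo was added and luminescence read at 30 min, room temperature.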
A short description of assay [3]: TOX21_p53_BLA_p4_viability: Viability Assessment in the Tox21 HCT-116 p53 Agonism Beta-lactamase Assay, Phase 4 (AID 2283597).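 Further: hits lower the luminescence signal meaning cytotoxicity.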 The method, boiled down: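 We seeded HCT116 p53 reporter cells at 4000/well and waited 5 h. We then added compounds in DMSO at a 217-fold dilution and incubated for 16 h. Viability was read as CellTiter-Glo luminescence after 30 min at RT.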

Assay [4] is described as follows: TOX21_p53_BLA_p5_viability: Viability Assessment in the Tox21 HCT-116 p53 Agonism Beta-lactamase Assay, Phase 5 (AID 2283600). The method, boiled down:
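Compounds, pinned from DMSO at 217-fold dilution, were left on the cells for 16 h. The viability endpoint was ATP content measured by CellTiter-Glo luminescence, where falling signal reflects cytotoxicity.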

For assay [5], the target named is Cellular tumor antigen p53 (Homo sapiens) (UniProt P04637). Put plainly: TOX21_p53_BLA_p4_ratio: Tox21 HCT-116 p53 Agonism Beta-lactamase Assay, Ratio, Phase 4 (AID 2283601). In outline: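 HCT116 cells carrying an inducible beta-lactamase reporter were plated at 4000 cells/well, rested 5 h, then exposed to compounds in DMSO (217-fold dilution) for 16 h at 37C. CCF4-AM substrate was loaded 2 h at room temperature; 460/530 nm emission ratio scored gain-of-signal versus DMSO.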

The target is the same in assay [6]. The assay can be described thus: TOX21_p53_BLA_p3_ratio: Tox21 HCT-116 p53 Agonism Beta-lactamase Assay, Ratio, Phase 3 (AID 2283596). The method, boiled down:
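HCT116 p53-bla cells (4000/well) given compound in DMSO (217-fold dilution) after 5 h, incubated 16 h at 37C. CCF4-AM substrate 2 h at room temperature; 460/530 nm emission ratio, gain fitted against DMSO.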

Assay [7] shares this target. The assay can be described thus: TOX21_p53_BLA_p5_ratio: Tox21 HCT-116 p53 Agonism Beta-lactamase Assay, Ratio, Phase 5 (AID 2283599). In outline: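 HCT-116 cells carrying a p53-inducible beta-lactamase reporter were seeded at 4000 cells/well and dosed after 5 h with compound in DMSO (217-fold dilution). After 16 h at 37C, CCF4-AM substrate was added for 2 h, and the 460/530 nm emission ratio was scored as gain-of-signal versus DMSO.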

Assay [8] concerns the target PGR (gene 5241) (UniProt P06401). Put plainly: TOX21_PR_BLA_Followup_Antagonist_ratio: Tox21 HEK293 Progesterone Receptor (PR) Antagonism Beta-lactamase Follow-Up Assay, Ratio (AID 2283934). In outline:
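HEK293T PR-UAS-bla, 2% CS-FBS; 6 hr plating, then cpd + R5020 (1 nM final), 16 hr 37C/5% CO2. B/G FRET substrate 2 h RT. Ratio ch2/ch1 vs DMSO; CellTiter-Glo viability multiplexed, autofluorescence checked.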

A short description of assay [9]: TOX21_PR_BLA_Followup_Agonist_viability: Viability Assessment in the Tox21 HEK293 Progesterone Receptor (PR) Agonism Beta-lactamase Follow-Up Assay (AID 2283935).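 Further: signal loss means lower viability so actives are cytotoxic.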 In outline:
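HEK293T PR-UAS-bla, 3,000 cells/well, 2% CS-FBS; 6 hr pre-incubation; cpd in DMSO, 16 hr 37C; LiveBLAzer 2 hr RT, then CellTiter-Glo 30 min RT, luminescence. Decrease = lost viability.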

Assay [10] in a line: TOX21_PR_BLA_Followup_Antagonist_viability: Viability Assessment in the Tox21 HEK293 Progesterone Receptor (PR) Antagonism Beta-lactamase Follow-Up Assay (AID 2283936).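 Further: hits lower the luminescence signal meaning cytotoxicity.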 In outline:
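PR-UAS-bla HEK293T cells (3,000/well, 2% charcoal-stripped FBS) given compound plus R5020 agonist, 16 h at 37C. CellTiter-Glo added after bla read, 30 min at room temperature; luminescence loss indicates cytotoxicity.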

Assay [11] deals with PGR (gene 5241) (UniProt P06401). The assay can be described thus: TOX21_PR_LUC_Followup_Antagonist: Tox21 HEK293 Progesterone Receptor (PR) Antagonism Luciferase Follow-Up Assay (AID 2283938).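 Further: curve fitted upward as signal gain over DMSO baseline despite antagonist label.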 The method, boiled down:
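Luminescence from ONE-Glo reagent, measured after 30 min at room temperature, served as readout. Cells (HEK293 carrying PR-A-luc) had been treated 16 h at 37C with DMSO-dissolved compounds. Activity was fitted against DMSO controls.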

A short description of assay [12]: TOX21_PR_LUC_Followup_Agonist_viability: Viability Assessment in the Tox21 HEK293 Progesterone Receptor (PR) Agonism Luciferase Follow-Up Assay (AID 2283941).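 Further: loss of signal means cytotoxicity so actives lower viability.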 In outline: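 Cells were kept 5 days in charcoal-stripped serum medium before plating HEK293-PR-A-luc at 3,000 cells/well. After 5 h they received DMSO-dissolved compound and incubated 16 h at 37C. Viability was taken from CellTiter-Glo ATP luminescence.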

Chain of PGR (gene 5241) (P06401 whole entry, looked up): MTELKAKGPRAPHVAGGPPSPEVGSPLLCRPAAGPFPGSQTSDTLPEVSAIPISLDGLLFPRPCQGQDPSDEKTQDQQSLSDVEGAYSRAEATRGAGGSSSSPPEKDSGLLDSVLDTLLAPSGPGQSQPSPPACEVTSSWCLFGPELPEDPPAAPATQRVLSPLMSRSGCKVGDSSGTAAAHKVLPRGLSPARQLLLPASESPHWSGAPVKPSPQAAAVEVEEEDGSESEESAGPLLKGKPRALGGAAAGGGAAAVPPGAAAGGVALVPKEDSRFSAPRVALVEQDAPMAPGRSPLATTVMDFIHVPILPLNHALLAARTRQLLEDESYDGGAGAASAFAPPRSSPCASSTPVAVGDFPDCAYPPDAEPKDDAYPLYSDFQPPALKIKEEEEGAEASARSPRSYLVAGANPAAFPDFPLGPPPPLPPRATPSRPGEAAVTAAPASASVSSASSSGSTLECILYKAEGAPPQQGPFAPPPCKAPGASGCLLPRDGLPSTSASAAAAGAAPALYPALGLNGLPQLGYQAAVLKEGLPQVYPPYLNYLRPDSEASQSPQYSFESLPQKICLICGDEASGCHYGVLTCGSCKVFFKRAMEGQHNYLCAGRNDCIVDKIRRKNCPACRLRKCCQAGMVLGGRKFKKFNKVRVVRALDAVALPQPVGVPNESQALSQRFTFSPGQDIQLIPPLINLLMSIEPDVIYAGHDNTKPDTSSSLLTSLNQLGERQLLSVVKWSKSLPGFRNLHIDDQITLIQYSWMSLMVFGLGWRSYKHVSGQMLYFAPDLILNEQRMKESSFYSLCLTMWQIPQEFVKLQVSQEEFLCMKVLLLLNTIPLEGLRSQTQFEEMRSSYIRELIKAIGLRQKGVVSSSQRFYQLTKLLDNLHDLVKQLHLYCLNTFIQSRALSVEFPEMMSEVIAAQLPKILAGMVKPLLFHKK

For the molecule `CC1N=C(N)OC1c1ccccc1` (stereo not drawn), the result in [1], in [2], in assay [4] and in assay [5] was inactive. Also, in [3], the AC50 is 26 µM (active).

For `O=C(C[C@@H]1NCCC[C@H]1O)Cn1cnc2cc(Br)c(Cl)cc2c1=O`, the result in [1], in assay [2], in [3], in assay [4] and in assay [5] was inactive.

Regarding `Cc1c(Cl)c(=O)oc2cc(OP(=O)(OCCCl)OCCCl)ccc12`, the outcome in assay [1], in assay [2], in [6], in [7], in assay [4] and in assay [5] was inactive.

Turning to `Clc1ccc(C(Cl)(Cl)Cl)cc1Cl`, the result in [1], in assay [2], in [7], in assay [4] and in assay [5] was inactive.

For the molecule `Clc1cc(Cl)c(-c2cc(Cl)c(Cl)cc2Cl)cc1Cl`, the outcome in assay [1], in assay [2], in assay [7], in assay [4] and in assay [5] was inactive.

Regarding `CCCCCCCCCCOC(=O)c1ccccc1C(=O)OCCCCCCCCCC`, the result in [1], in assay [2] and in [7] was inactive.

Turning to `N[C@@H]1C[C@H]1c1ccccc1`, the outcome in assay [1], in assay [2], in assay [3] and in assay [7] was inactive.

On to `COC(=O)C(Cl)C(=O)OC`, for which the result in assay [1], in [2], in assay [3], in assay [4] and in assay [5] was inactive.

`COc1ccc(C(=O)N2CCCC2=O)cc1`: the result in assay [1], in assay [2], in assay [3], in [7] and in [4] was inactive.

For the molecule `O=C(O)C(Cl)(Cl)Br`, the result in [1], in [2], in assay [3], in assay [7] and in assay [5] was inactive.

Take `Cc1ncc2n1-c1ccc(Cl)cc1C(c1ccccc1F)=NC2`: the result in [1], in assay [2], in assay [3], in assay [7] and in [5] was inactive.

Take `CCN(CCO)CCn1c(Cc2ccccc2)nc2c1c(=O)n(C)c(=O)n2C`: the result in assay [1], in assay [2], in [3] and in assay [7] was inactive.

In the case of `C=CCCC#N`, the result in assay [1], in assay [2], in [6] and in [4] was inactive.

Take `Nc1nc(N)nc(N)n1`: the outcome in [1], in assay [2], in [6], in assay [7] and in [5] was inactive.

As for `c1ccc2c(c1)Sc1ccccc1N2C[C@@H]1CN2CCC1CC2`, the result in assay [1], in assay [6] and in assay [3] was inactive. In addition, the AC50 in assay [5] was 43.6 µM (active).

Consider `N#CC(Cl)Cl`, for which the result in assay [1], in [6], in assay [3], in [7], in assay [4] and in assay [5] was inactive.

Turning to `Oc1ccc2c3c1O[C@H]1[C@@H](O)C=C[C@H]4[C@@H](C2)NCC[C@@]341`, the result in [1], in [6], in [3], in assay [7] and in [5] was inactive.

For the molecule `c1ccc2c(c1)OCC(C1=NCCN1)O2` (stereo not drawn), the outcome in [1], in [6], in [3], in [7] and in assay [5] was inactive.

Consider `C[C@]1(O)CC[C@H]2[C@@H]3CCC4=CC(=O)CC[C@]4(C)[C@@]3(F)[C@@H](O)C[C@@]21C`, for which the result (in assay [1]; in assay [2]; in [4]; in [5]; with PGR (gene 5241) [8]; in assay [9]) was inactive. Besides, the call (in assay [10]; in the assay with PGR (gene 5241) [11]; in assay [12]) was inactive.

With `Cc1ccc2c(c1)[C@]13CCCC[C@@H]1[C@H](C2)N(C)CC3`, the outcome in assay [1], in [2] and in assay [5] was inactive.

In the case of `C(COCC1CO1)OCC1CO1` (stereo not drawn), the result in [1], in assay [6], in assay [3], in [7], in [4] and in [5] was inactive.

`C=C(C#N)CCC#N`: the result in assay [1], in assay [2], in assay [7], in [4] and in [5] was inactive.

On to `CC(CCc1ccccc1)NC(C)C(O)c1ccc(O)cc1` (stereo not drawn), for which the outcome in assay [1] and in assay [6] was inactive.

With `Cc1nc(N)nc(N)n1`, the outcome in [1], in assay [2], in assay [4] and in [5] was inactive.

In the case of `CCCN(CCCl)c1c([N+](=O)[O-])cc(C(F)(F)F)cc1[N+](=O)[O-]`, the result in [1], in assay [2] and in assay [4] was inactive.

For the molecule `Cc1cnc[nH]1`, the outcome in assay [1], in assay [2], in assay [4] and in [5] was inactive.

In the case of `CN(C)CCc1c[nH]c2cccc(O)c12`, the outcome in assay [1], in assay [6], in [3] and in assay [7] was inactive.

As to `CCCCCCCCCCCCCCCl`, the result in assay [1], in assay [6], in assay [3], in assay [7] and in assay [5] was inactive.

`CCSCc1ccccc1OC(=O)NC`: the result in assay [1], in assay [2], in assay [4] and in assay [5] was inactive.

Consider `CCCCCCBr`, for which the outcome in assay [1], in [6], in assay [3], in [7] and in assay [5] was inactive.

Turning to `CCCCCCCCCCCCCCCCn1cc[n+](C)c1`, the AC50 in [1] was 51.5 µM (active) and 29.9 µM (active) and 17.5 µM (active); in assay [6] it was 9.54 µM (active); in assay [7] it was 78.3 µM (active) and 41.3 µM (active); in assay [5] it was 71.6 µM (active) and 77.7 µM (active) and 60.1 µM (active). Besides, the result in assay [6], in assay [7] and in assay [5] was inactive.

Turning to `O=[N+]([O-])c1ccc(CCl)cc1`, the result in assay [1], in [6], in [3], in assay [7], in assay [4] and in [5] was inactive.
